Assay results reported in article PMC9838217, “Structure of SALL4 zinc finger domain reveals link between AT-rich DNA binding and Okihiro syndrome”.
Where a chain is given by its changes, count along the chain named.

How the values were obtained:
Test in all cases: HT-SELEX; high values mean tight binding
Conditions in all cases: protein: recombinant; vector His6-GST; dsDNA, one strand shown
SALL4 ZFC4 WT (HT-SELEX) = target: T1, SALL4 ZFC4 WT (HT-SELEX) (Mus musculus, UniProt Q8BX22 870-940)
T1 sequence: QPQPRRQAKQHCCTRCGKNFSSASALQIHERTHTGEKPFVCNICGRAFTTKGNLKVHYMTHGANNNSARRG
Procedure, shortened: (§1)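 Each canonical k-mer's binding signal is its read fraction expressed as fold change over the initial random library. Reads came from MiSeq sequencing, scanned for 6-mers, after up to 6 triplicate cycles in which purified recombinant mouse SALL4 zinc finger cluster 4 (residues 870–940, 1 µg) bound library DNA (1.5 µg first cycle, 200 ng later) in 100 µl of 10 mM Tris–HCl pH 7.5, 50 mM NaCl, poly(dI-dC), DTT for 10 min at room temperature. Complexes were then Ni2+ bead-captured, washed, PCR-amplified and reselected.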

[1] = target: T2, SALL4 ZFC4 R900W (HT-SELEX) (Mus musculus, UniProt Q8BX22 870-940, R900W)
T2 sequence: T1 sequence with R31W
Procedure, shortened: as §1

[2] = target: T3, SALL4 ZFC4 G921D (HT-SELEX) (Mus musculus, UniProt Q8BX22 870-940, G921D)
T3 sequence: T1 sequence with G52D
Procedure, shortened: as §1

| Sequence | binding signal (SALL4 ZFC4 WT (HT-SELEX)) [fold-change vs cycle 0] | binding signal [1] [fold-change vs cycle 0] | binding signal [2] [fold-change vs cycle 0] |
| --- | --- | --- | --- |
| AAACCC | 0.691 ± 0.0592 | 0.77 ± 0.0294 | 0.845 ± 0.0633 |
| AACAAA | 1.75 ± 0.107 | 1.8 ± 0.139 | 1.64 ± 0.143 |
| CCCCAA | 0.421 ± 0.0191 | 0.471 ± 0.00864 | 0.561 ± 0.0695 |
| ACTAAC | 1.38 ± 0.0461 | 1.53 ± 0.0676 | 1.43 ± 0.0927 |
| AATATG | 2.8 ± 0.213 | 1.83 ± 0.0804 | 1.66 ± 0.102 |
| AAGACT | 1.29 ± 0.0445 | 1.49 ± 0.0431 | 1.4 ± 0.0897 |
| AGCCAT | 0.592 ± 0.0288 | 0.664 ± 0.00758 | 0.778 ± 0.0611 |
| CTTGTA | 1.27 ± 0.0539 | 1.44 ± 0.0511 | 1.33 ± 0.0845 |
| CCGAAG | 0.38 ± 0.0225 | 0.441 ± 0.0244 | 0.553 ± 0.046 |
| ATCGTA | 1.24 ± 0.0384 | 1.28 ± 0.0284 | 1.29 ± 0.0379 |
| GAAACA | 1.23 ± 0.0252 | 1.33 ± 0.0252 | 1.29 ± 0.046 |
| ATCCAT | 1.62 ± 0.0994 | 1.54 ± 0.0869 | 1.44 ± 0.0984 |
| CACATA | 1.22 ± 0.0607 | 1.28 ± 0.0534 | 1.25 ± 0.0582 |
| TATCGA | 1.23 ± 0.0345 | 1.2 ± 0.0508 | 1.22 ± 0.03 |
| TCGGAA | 0.681 ± 0.041 | 0.761 ± 0.0268 | 0.862 ± 0.0635 |
| GGTTGA | 0.753 ± 0.0201 | 0.876 ± 0.0229 | 0.9303 ± 0.00634 |
| CGTACG | 0.303 ± 0.0125 | 0.389 ± 0.029 | 0.481 ± 0.0656 |
| AAAGTA | 1.92 ± 0.0856 | 1.98 ± 0.162 | 1.73 ± 0.169 |
| CGGATC | 0.362 ± 0.0382 | 0.438 ± 0.0155 | 0.571 ± 0.02 |
| CATAGG | 0.854 ± 0.0242 | 0.918 ± 0.0253 | 0.978 ± 0.022 |
| ATTGAC | 1.17 ± 0.0362 | 1.31 ± 0.032 | 1.3 ± 0.0284 |
| ACGATG | 0.719 ± 0.0288 | 0.794 ± 0.00845 | 0.87 ± 0.00912 |
| GATCGA | 0.664 ± 0.0531 | 0.763 ± 0.0206 | 0.91 ± 0.0578 |
| TCTCCA | 0.872 ± 0.044 | 0.992 ± 0.0225 | 0.99 ± 0.0254 |
| AGTTTA | 1.89 ± 0.117 | 1.94 ± 0.143 | 1.72 ± 0.194 |
| ATGTGC | 0.53 ± 0.0281 | 0.588 ± 0.00704 | 0.719 ± 0.0265 |
| GACCTC | 0.415 ± 0.0384 | 0.51 ± 0.0119 | 0.644 ± 0.0572 |
| CGACTC | 0.311 ± 0.0133 | 0.391 ± 0.0309 | 0.53 ± 0.0873 |
| CACACG | 0.405 ± 0.0118 | 0.525 ± 0.0166 | 0.649 ± 0.0779 |
| CCTCAA | 0.759 ± 0.0289 | 0.864 ± 0.0329 | 0.951 ± 0.0279 |
